Assay results from PubChem BioAssay (EPA / NIEHS).
Where “and” joins values, the source holds several entries; their conditions need not be identical. Identical values can stand only once. More than one record can exist for a structure, and the calls need not agree. Calls of active or inactive are those of the source. Rule for the calls: active = hit-call score of the fitted dose curve at least 0.9, where 1 is the maximum; inactive = score below 0.9.

Read-out: Collagen IV, COL4A1 (gene 1282)
Assay: BSK_MyoF_CollagenIV: BioMAP Diversity Plus: MyoF Assay for Collagen IV Biomarker Activity (AID 2284247)
Details: primary human lung fibroblasts
Protocol: BSK_MyoF is a cell-based, multiplexed-readout assay that uses lung fibroblasts, […], with measurements taken at 24 hours after chemical dosing in a microplate: 96-well plate.BSK_MyoF_CollagenIV is an assay component measured in the BSK_MyoF assay. It measures Collagen IV antibody related to regulation of gene expression using ELISA technology.Data from the assay component BSK_MyoF_CollagenIV was analyzed at the endpoint, BSK_MyoF_CollagenIV, in the positive analysis fitting direction relative to DMSO as the negative control and baseline of activity. Using a type of binding reporter, gain or loss-of-signal activity can be used to understand protein changes. To generalize the intended target to other relatable targets, this assay endpoint is annotated to the 'cell adhesion molecules' intended target family, where the subfamily is 'collagen'.
The levels of cell surface (or secreted, indicated by the prefix "s") biomarker endpoints were measured by ELISA. Overt cytotoxicity to cells in confluent adherent cultures (all systems other than the BT system) was assessed by measuring total protein levels using sulforhodamine B (SRB) staining in parallel cultures at the time of biomarker measurements, indicated as SRB endpoints. For proliferation assays for adherent cell types, individual cell types are cultured at sub-confluence and relative cell numbers quantified by SRB staining at time points optimized for each system (48 h: 3C and CASM3C systems; 72 h: BT and HDF3CGF systems; 96 h: SAg system). SRB was performed by staining cells with 0.1% SRB after fixation with 10% TCA and reading wells at 560 nm.Viability and proliferation of PBMC (T cells) was quantified by Alamar Blue reduction for the SAg and BT systems. For PBMC viability (referred to as PBMC Cytotoxicity within the assay endpoint names), cells were plated (75,000/well in a 96-well plate) and then chemical samples added for 1 h before addition of activators, SEB and TSST-1 (20 ng/mL final concentration each). Cells were incubated for 90 h. Then, Alamar Blue (20 uL/well) (Invitrogen, Cat DAL1100) was added for 6 h, and the plates were read with a fluorescence microplate reader at 546/580 nm (excitation/emission). For PBMC proliferation, cells were plated and activated as above but incubated for only 16 h prior to addition of Alamar Blue. Plates were read after 6 h.

Compound	outcome	AC50
O=C(O)C(F)(F)C(F)(F)C(F)(F)OC(F)(C(F)(F)F)C(F)(F)F	inactive	–
CC(C)CCCC(C)CCO (stereo not given)	inactive	–
OCC(O)CC(F)(F)C(F)(F)C(F)(F)C(F)(F)C(F)(F)C(F)(F)C(F)(F)C(F)(F)F (stereo not given)	inactive	–
NC(=O)C(F)(F)C(F)(F)C(F)(F)C(F)(F)C(N)=O	inactive	–
COC(F)(C(F)F)C(F)(F)F (stereo not given)	inactive	–
CCN(CC)c1ccc(N=Nc2ccccc2)cc1	–	9.37 µM (active)
O=C1C=CC(=O)N1c1ccc(Cc2ccc(N3C(=O)C=CC3=O)cc2)cc1	–	1.99 µM (active)
O=C(O)C(F)(F)C(F)(F)C(F)(F)OC(F)(F)F	inactive	–
CCN(CCO)S(=O)(=O)C(F)(F)C(F)(F)C(F)(F)C(F)(F)C(F)(F)C(F)(F)C(F)(F)C(F)(F)F	inactive	–
CCN(CC)c1ccc(C=O)cc1	inactive	–
O=S(=O)(OCC(F)(F)F)C(F)(F)C(F)(F)C(F)(F)C(F)(F)F	inactive	–
OCC(F)(F)C(F)(F)C(F)(F)C(F)(F)C(F)(F)C(F)(F)C(F)(F)C(F)(F)CO	inactive	49.1 µM (active)
Cc1ccc(S(=O)(=O)C(I)I)cc1	–	7.25 µM (active)
O=C(O)C(F)(F)C(F)(F)C(F)(F)C(=O)O	inactive	–
CCOC(=O)CC(=O)C(F)(F)C(F)(F)F	inactive	–
O=C(O)CCC(F)(F)C(F)(F)C(F)(F)F	inactive	–
FC(F)(F)C(F)(F)C(F)(F)CC1CO1 (stereo not given)	inactive	–
O=C(O)C(F)(F)C(F)(F)C(F)(F)C(F)(F)C(F)(F)C(F)(F)C(F)F	inactive	–
CO[Si](C)(CCC(F)(F)C(F)(F)C(F)(F)C(F)(F)C(F)(F)C(F)(F)F)OC	inactive	–

Compound	outcome	AC50
O=C=Nc1cccc2c(N=C=O)cccc12	inactive	–
OCCCC(F)(F)C(F)(F)C(F)(F)C(F)(F)C(F)(F)C(F)(F)C(F)(F)C(F)(F)F	inactive	7.39 µM (active)
CC1=CC2C3C=CC(C3)C2C1C (stereo not given)	inactive	–
C=CC(=O)OCCC(F)(F)C(F)(F)C(F)(F)C(F)(F)F	inactive	–
O=C(Cl)C(F)(F)C(F)(F)C(F)(F)C(F)(F)C(F)(F)C(F)(F)C(F)(F)F	inactive	–
CN(C(=O)C(F)(F)C(F)(F)C(F)(F)F)[Si](C)(C)C	inactive	–
O=C1c2c(O)ccc(Nc3ccc(CCO)cc3)c2C(=O)c2c([N+](=O)[O-])ccc(O)c21	–	34.1 µM (active)
NCC(F)(F)C(F)(F)C(F)(F)C(F)(F)C(F)(F)C(F)(F)F	inactive	–
NC(=O)C(F)(F)C(F)(F)C(F)(F)C(F)F	inactive	–
CNS(=O)(=O)C(F)(F)C(F)(F)C(F)(F)C(F)(F)C(F)(F)C(F)(F)C(F)(F)C(F)(F)F	–	2.71 µM (active) and 3.58 µM (active)
CC(C)(C)c1cc(CCC(=O)NCCCCCCNC(=O)CCc2cc(C(C)(C)C)c(O)c(C(C)(C)C)c2)cc(C(C)(C)C)c1O	inactive	–
Cc1cc(O)c(C(C)(C)C)cc1C(C)(C)C	–	4.74 µM (active)
Brc1nc2ccccc2s1	inactive	–
O=C(Cl)C(F)(F)C(F)(F)C(F)(F)C(F)(F)C(F)(F)C(F)(F)F	inactive	–
CCN(CC)c1ccc(C=O)c(O)c1	inactive	–
FC(F)(F)C(F)(F)C(F)(F)C(F)(F)C(F)(F)C(F)(F)C(F)(F)CCI	inactive	–
C[Si](Cl)(Cl)CCC(F)(F)C(F)(F)C(F)(F)C(F)(F)C(F)(F)C(F)(F)F	inactive	–
NC(O)(C(F)(F)F)C(F)(F)F	inactive	–
C=C(C)C(=O)OCC(F)(F)C(F)(F)C(F)(F)C(F)F	inactive	–
